Records with an inconclusive call do not appear. Where a call stands in place of a potency, no number is given. Unmarked numbers belong to inactive results. Calls of active or inactive are those of the source. Calls follow the shape of the dose curve; as a rule, active = well fitted curve in the direction sought with a large enough effect; inconclusive = small, poorly fitted or top-dose-only effect, or another doubt; inactive = no such curve, though single readings can be large; an effect the other way counts as inactive or inconclusive.
What was measured:
[1] = test system: HaCat; test: Cytotoxic Profiling of Annotated Libraries Using Quantitative High-Throughput Screening (AID 1296008); details: Five cell lines viability, CellTiter-Glo ATP luminescence, 48-72 h; max response: stronger effect = lower value; also: nearly all actives have a fitted effect of over 60% in size; also: potency is read from the fitted curve at half-maximal effect
How it was run: (§1)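 Cytotoxicity was measured as CellTiter-Glo ATP luminescence, read after 10 min at room temperature. Compound treatment of the cells lasted 48 or 72 hr at 37 degrees Celsius in a qHTS format.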

[2] = test system: KB-3-1; test: as above; details: Five cell lines viability, CellTiter-Glo ATP luminescence, 48-72 h; max response: stronger effect = lower value
How it was run: as §1

[3] = test system: HACAT; test: qHTS assay to identify novel small-molecules to repurpose for Merkel cell carcinoma treatment (AID 1296009); details: MCC and control cell lines, CellTiter-Glo viability, 72 h; series mostly up to 44.8 µM; also: nearly all actives have a fitted effect of over 60% in size
How it was run: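 Cell viability measured by CellTiter-Glo following 72 hr compound treatment at 37 degree celsius, with NPC and MIPE libraries tested in 8- and 11-point concentration series.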

[4] = test system: C33A; test: Primary qHTS to identify gynecologic anti-cancer compounds using libraries of approved drugs and bioactive compounds (AID 1345084); details: Gynecologic cancer cell panel viability, ATPlite luminescence, 48 h; series mostly up to 57.5 µM; also: nearly all actives have a fitted effect of over 55% in size; also: potency is read from the fitted curve at half-maximal effect
How it was run: (§2)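 Cells, 1,000 per well, plated 16 h, then exposed 48 h at 37 C to compounds. Viability by ATPlite luminescence after 15 min at room temperature.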

[5] = test system: CASKI; test: as above; details: Gynecologic cancer cell panel viability, ATPlite luminescence, 48 h; series mostly up to 57.5 µM
How it was run: as §2

[6] = test system: HeLa; test: as above; details: Gynecologic cancer cell panel viability, ATPlite luminescence, 48 h; series mostly up to 57.5 µM
How it was run: as §2

[7] = test system: OV90; test: as above; details: Gynecologic cancer cell panel viability, ATPlite luminescence, 48 h; series mostly up to 57.5 µM
How it was run: as §2

[8] = test system: CAOV3; test: as above; details: Gynecologic cancer cell panel viability, ATPlite luminescence, 48 h; series mostly up to 57.5 µM
How it was run: as §2

[9] = test system: Es-2; test: as above; details: Gynecologic cancer cell panel viability, ATPlite luminescence, 48 h; series mostly up to 57.5 µM
How it was run: as §2

[10] = test system: Hek293T; test: as above; details: Gynecologic cancer cell panel viability, ATPlite luminescence, 48 h, control line for the selectivity index; series mostly up to 57.5 µM
How it was run: as §2

[11] = test system: JEG-3; test: as above; details: Gynecologic cancer cell panel viability, ATPlite luminescence, 48 h; series mostly up to 57.5 µM
How it was run: as §2

Structure (SMILES) | outcome [1] | max response [2] [%] | Potency [3] | Potency [4] | Potency [5] | Potency [6] | Potency [7] | max response [1] [%] | Potency [8] | Potency [9] | Potency [10] | Potency [11] | outcome [2] | Potency [1] | Potency [2]
O=C1C=CC2OC(c3ccccc3)C(O)C2O1 (stereo not given) | inactive | -14.2 | inactive | inactive | inactive | inactive | inactive |  |  |  |  |  |  |  | 
CC1=C(C(=O)O)/C(=C/CO[C@@H]2O[C@H](COC(=O)/C=C/c3ccc(O)cc3)[C@@H](O)[C@H](O)[C@H]2O)C(O)C1 (stereo not given in full) |  | 2.44 |  | inactive | inactive | inactive | inactive | -4.87 | inactive | inactive | inactive | inactive |  |  | 
COc1ccc(C2=N[C@@H](c3ccc(Cl)cc3)[C@@H](c3ccc(Cl)cc3)N2C(=O)N2CCNC(=O)C2)c(OC(C)C)c1 |  | 6.36 |  | inactive | inactive | inactive | inactive | -13.8 | inactive | inactive | inactive | inactive |  |  | 
CNC(=O)c1cc(Oc2ccc3nc(N[C@@H]4CCCC[C@H]4O)sc3c2)ccn1 | inactive | -18.3 | inactive |  | inactive |  |  |  | inactive |  | inactive |  |  |  | 
COC(=O)CCSCc1ccc(-c2onc(C)c2NC(=O)OC(C)c2ccccc2Cl)cc1 (stereo not given) |  |  |  | inactive | inactive | inactive | inactive | -24.6 | inactive | inactive | inactive | inactive | inactive |  | 
CO[C@H]1/C=C\O[C@@]2(C)Oc3c(C)c(O)c4c(O)c(c5c(nc6cc(C)ccn65)c4c3C2=O)NC(=O)/C(C)=C\C=C/[C@H](C)[C@H](O)[C@@H](C)[C@@H](O)[C@@H](C)[C@H](OC(C)=O)[C@@H]1C |  | 9.37 |  | inactive | inactive | inactive | inactive | -2.81 | inactive | inactive | inactive | inactive |  |  | 
CC(C)(C(=O)NCC(F)(F)C(F)(F)F)C(=O)NC1C(=O)Nc2ccccc2-c2ccccc21 (stereo not given) |  |  |  | inactive | inactive | inactive | inactive |  | inactive | inactive | inactive | inactive |  | 16400 nM (active) | 18400 nM (active)
Cc1nc2ccc(Oc3ccc(F)cc3)cc2c(=O)n1C[C@H]1CCCN(C(C)C)C1 | inactive | 5.64 | inactive | inactive | inactive | inactive | inactive |  | inactive | inactive | inactive | inactive |  |  | 
CN(CCc1ccc(Nc2ncc(-c3cccnc3)s2)cc1)Cc1ccccc1 |  | -12.1 |  | inactive | inactive | inactive | inactive | -1.85 | inactive | inactive | inactive | inactive |  |  | 
COc1ccc2nc(S(=O)(=O)Cc3ncc(C)c(OC)c3C)[nH]c2c1 |  | -6.6 |  | inactive | inactive | inactive | inactive | -8.8 | inactive | inactive | inactive | inactive |  |  | 
COc1ccccc1NC(=O)OCC1CCN(C(=O)OC(C)(C)C)CC1 |  | -8.5 |  | inactive | inactive | inactive | inactive | 2.46 | inactive | inactive | inactive | inactive |  |  | 
O=C(Cc1ccc(-c2ccccc2)cc1)NC1CCC1 |  | 4.19 |  | inactive | inactive | inactive | inactive | -21.1 | inactive | inactive | inactive | inactive |  |  | 
CC[C@]12C=CCN3CC[C@@]4(c5cc([C@@]6(C(=O)OC)C[C@H]7C[C@@H](C(C)(F)F)CN(Cc8c6[nH]c6ccccc86)C7)c(OC)cc5N(C)[C@H]4[C@@](O)(C(=O)OC)[C@@H]1OC(C)=O)[C@@H]32 | inactive |  | inactive |  |  | 631 nM (active) |  |  | inactive | 1000 nM (active) |  |  |  |  | 137 nM (active)
COc1cc(C)c(C(=O)Oc2cc(C)c(C(=O)Oc3cc(C)c(C(=O)NC(C)C(=O)O)c(O)c3)c(O[C@@H]3O[C@H](CO)[C@@H](O)[C@H](O)[C@H]3OC(C)=O)c2)c(OC)c1 (stereo not given in full) |  | -6.88 |  | inactive | inactive | inactive | inactive | -13.9 | inactive | inactive | inactive | inactive |  |  | 
CC(C)CCC[C@@H](C)[C@H]1CC[C@H]2[C@@H]3CC(=O)[C@H]4C[C@@H](O)CC[C@]4(C)[C@H]3CC[C@]12C | inactive | -11.4 | inactive |  | inactive | inactive | inactive |  | inactive | inactive | inactive | inactive |  |  | 
CCOCc1cc(OC)c(-c2ccc(C[C@H](NC(=O)c3c(F)cccc3F)C(=O)O)cc2)c(OC)c1 | inactive |  | inactive | inactive | inactive | inactive | inactive |  | inactive | inactive |  | inactive | inactive |  | 
